Compound activity: PubChem BioAssay, several laboratories
Rows were chosen to be rich in hits. Some 5% of all compounds tested hit in one or more screens of this group.
EBI2 antag – antagonists of human EBI2 receptor; P32249; EBI2 beta-arrestin recruitment, luminescence, 7a,25-OHC stimulated; inhibition, % at 5 µM; actives 0.81% (n = 360,000); AID 651636; in the data active = inhibition above about 38%;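 also: enzyme fragment complementation signal reports receptor beta-arrestin coupling in cells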
SENP6 block – inhibitors of human SENP6 protease | actives 1.8% (n = 330,000) | Recombinant SENP6 catalytic domain, aminoluciferin luminescence | Q9GZR1 | inhibition, % at 10 µM;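 active = inhibition above about 50% at the single tested dose, limit read from the data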
SENP8 block-1 – blocks human SENP8 cleavage of Nedd8 substrate; Q96LD8; recombinant SENP8, Nedd8 substrate fluorescence; inhibition, % at 20 µM; actives 0.64% (n = 360,000); in the data active = inhibition mostly above about 40%, no sharp cut-off; inactive = mostly below about 27%
SENP7 block – blocks the human protease SENP7; actives 1.5% (n = 330,000); inhibition, % at 5 µM; recombinant SENP7, Z-RLRGG-aminoluciferin luminescence, 40 min; AID 434973; Q9BQF6;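 active = inhibition above about 50% at the single test dose, limit read from the data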
Target sequence (Q9BQF6 706-1050 limits assumed): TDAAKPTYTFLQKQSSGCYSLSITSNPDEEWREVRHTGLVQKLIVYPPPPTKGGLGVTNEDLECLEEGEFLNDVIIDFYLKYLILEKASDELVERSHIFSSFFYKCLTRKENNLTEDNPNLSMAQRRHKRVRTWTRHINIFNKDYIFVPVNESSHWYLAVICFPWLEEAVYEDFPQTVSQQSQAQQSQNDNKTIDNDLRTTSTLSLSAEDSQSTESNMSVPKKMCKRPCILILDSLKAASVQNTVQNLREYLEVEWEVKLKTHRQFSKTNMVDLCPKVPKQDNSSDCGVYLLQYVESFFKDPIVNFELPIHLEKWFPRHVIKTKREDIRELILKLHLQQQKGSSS
SENP8 block-2 – inhibitors of human SENP8 protease | Q96LD8 | purified SENP8, Z-RLRGG-aminoluciferin cleavage, luminescence | inhibition, % at 10 µM | actives 1.2% (n = 330,000); in the data active = inhibition above about 50%
AHR act – activates the human aryl hydrocarbon receptor. actives 2.5% (n = 320,000). activation, % at 5 µM. AHR-responsive luciferase reporter cells, luminescence. AID 2796. P35869; in the data active = activation above about 47%
A number is an active result.

How did C/C(=N\NC(=O)CCC(=O)N/N=C(\C)c1ccc(C)o1)c1ccc(C)o1 do in these assays?
EBI2 antag: inactive; SENP6 block: inactive; SENP8 block-1: inactive; SENP7 block: inactive; SENP8 block-2: inactive; AHR act: 74.2

What do the screens show for `CCOC(=O)c1c(N/N=C/c2cccnc2)n[nH]c1C`?
EBI2 antag: inactive; SENP6 block: inactive; SENP8 block-1: inactive; SENP7 block: inactive; SENP8 block-2: inactive; AHR act: 51.6

How did CCCCn1nc(NC(=O)c2cccs2)c2cc3ccccc3nc21 do in these assays?
EBI2 antag: inactive; SENP6 block: inactive; SENP8 block-1: inactive; SENP7 block: inactive; SENP8 block-2: inactive; AHR act: inactive

Results for CCOc1ccc(NC(=O)c2nn(C)cc2Br)cc1 ?
EBI2 antag: inactive; SENP6 block: inactive; SENP8 block-1: inactive; SENP7 block: inactive; SENP8 block-2: inactive; AHR act: inactive

What do the screens show for `CCOC(=O)C1=CCN(S(=O)(=O)c2ccccc2C)C1c1ccc(F)cc1` (stereo unspecified)?
EBI2 antag: inactive; SENP8 block-1: inactive

What do the screens show for `O=C(Nc1cc2cc([N+](=O)[O-])ccc2oc1=O)c1cccs1`?
SENP6 block: inactive; SENP7 block: inactive; SENP8 block-2: inactive; AHR act: inactive

How did CC(C)C(=O)NC(c1ccccc1)c1cc([N+](=O)[O-])c2cccnc2c1O (stereo unspecified) do in these assays?
EBI2 antag: inactive; SENP6 block: inactive; SENP8 block-1: inactive; SENP7 block: inactive; SENP8 block-2: inactive; AHR act: inactive

How did Cc1noc(C)c1COc1ccccc1C(=O)N(C)Cc1ccc(C(C)(C)C)cc1 do in these assays?
EBI2 antag: inactive; SENP6 block: inactive; SENP8 block-1: inactive; SENP7 block: inactive; SENP8 block-2: inactive; AHR act: inactive

What do the screens show for `CCn1c(NCc2c[nH]c3ccccc23)nc2ccccc21`?
EBI2 antag: inactive; SENP6 block: inactive; SENP8 block-1: inactive; SENP7 block: inactive; SENP8 block-2: inactive; AHR act: 48

Results for Cc1c(N=NC2=C(O)CCCC2=O)c(=O)n(-c2ccccc2)n1C ?
EBI2 antag: inactive; SENP6 block: inactive; SENP8 block-1: inactive; SENP7 block: inactive; SENP8 block-2: inactive; AHR act: 51

What do the screens show for `C#CCOCCOCCOCCNc1nc(N2CCN(C(=O)[C@H](Cc3ccc(O)cc3)n3cc(CCO)nn3)CC2)nc(N2CCN(C(=O)[C@H](Cc3ccc(O)cc3)n3cc(CCO)nn3)CC2)n1`?
SENP6 block: inactive; SENP7 block: inactive; SENP8 block-2: inactive; AHR act: inactive

Results for O=C(O)c1cc(Cl)n[nH]c1=O ?
EBI2 antag: inactive; SENP8 block-1: inactive

What do the screens show for `O=C(OCn1ncc(Br)c(Br)c1=O)c1ccc(F)cc1`?
EBI2 antag: 50; SENP6 block: inactive; SENP8 block-1: inactive; SENP7 block: inactive; SENP8 block-2: inactive; AHR act: inactive

What do the screens show for `Cc1cc2c(C)nc(Cc3ccccc3)nc2o1`?
EBI2 antag: inactive; SENP6 block: inactive; SENP8 block-1: inactive; SENP7 block: inactive; SENP8 block-2: inactive; AHR act: 54

What do the screens show for `C#CCN1[C@@H]2CCN(C2)c2cc(Br)ccc2S1(=O)=O`?
EBI2 antag: inactive; SENP8 block-1: inactive

Results for CCOC(=O)N1CCN(C(=O)c2ccccc2NS(=O)(=O)c2ccc(C)cc2)CC1 ?
EBI2 antag: inactive; SENP6 block: inactive; SENP8 block-1: inactive; SENP7 block: inactive; SENP8 block-2: inactive; AHR act: inactive

What do the screens show for `COc1ccccc1CC(=O)c1ccc(OCc2ccccc2)cc1`?
EBI2 antag: inactive; SENP6 block: inactive; SENP8 block-1: inactive; SENP7 block: inactive; SENP8 block-2: inactive; AHR act: 48

How did Cc1cccc(C)c1NC(=O)CN(C)CC(=O)Nc1cc(Cl)ccc1C#N do in these assays?
EBI2 antag: inactive; SENP6 block: inactive; SENP8 block-1: inactive; SENP7 block: inactive; SENP8 block-2: inactive; AHR act: inactive

What do the screens show for `N=c1n(CCN2CCOCC2)c2ccccc2n1CC(=O)c1ccc(Cl)c(Cl)c1`?
EBI2 antag: inactive; SENP6 block: inactive; SENP8 block-1: inactive; SENP7 block: inactive; SENP8 block-2: inactive; AHR act: 91

Results for COc1cc(C(=O)Nc2scc(-c3ccc(Br)cc3)c2C(=O)O)cc(OC)c1OC ?
EBI2 antag: inactive; SENP6 block: inactive; SENP8 block-1: inactive; SENP7 block: inactive; SENP8 block-2: inactive; AHR act: inactive

What do the screens show for `CN(C)/C=C1\Oc2ccc3ccccc3c2C1=O`?
EBI2 antag: inactive; SENP6 block: inactive; SENP8 block-1: inactive; SENP7 block: inactive; SENP8 block-2: inactive; AHR act: inactive

Results for COc1ccc(CNC(=O)/C=C/c2ccc(OCCCF)cc2)cc1 ?
EBI2 antag: inactive; SENP6 block: inactive; SENP8 block-1: inactive; SENP7 block: inactive; SENP8 block-2: inactive; AHR act: inactive
